Hits are enriched below; roughly 27% of the tested compounds scored in any of these assays.
CYP2C9 inhib: inhibitors of human CYP2C9; inhibition, % at 5 µM; CYP2C9 Supersomes, luciferin-H conversion, luminescence; AID 777; 96,000 compounds, 20% hits;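 active = blocking of liver enzyme CYP2C9 beyond about 50% at 5 µM, limit read from the data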
sEH inh: soluble epoxide hydrolase (human) inhibition | P34913 | recombinant human sEH enzymatic activity assay | inhibition, % at 2 µM | 91,000 compounds, 0.34% hits | AID 707; in the data active = inhibition above about 80%
Target sequence (P34913 whole entry, looked up): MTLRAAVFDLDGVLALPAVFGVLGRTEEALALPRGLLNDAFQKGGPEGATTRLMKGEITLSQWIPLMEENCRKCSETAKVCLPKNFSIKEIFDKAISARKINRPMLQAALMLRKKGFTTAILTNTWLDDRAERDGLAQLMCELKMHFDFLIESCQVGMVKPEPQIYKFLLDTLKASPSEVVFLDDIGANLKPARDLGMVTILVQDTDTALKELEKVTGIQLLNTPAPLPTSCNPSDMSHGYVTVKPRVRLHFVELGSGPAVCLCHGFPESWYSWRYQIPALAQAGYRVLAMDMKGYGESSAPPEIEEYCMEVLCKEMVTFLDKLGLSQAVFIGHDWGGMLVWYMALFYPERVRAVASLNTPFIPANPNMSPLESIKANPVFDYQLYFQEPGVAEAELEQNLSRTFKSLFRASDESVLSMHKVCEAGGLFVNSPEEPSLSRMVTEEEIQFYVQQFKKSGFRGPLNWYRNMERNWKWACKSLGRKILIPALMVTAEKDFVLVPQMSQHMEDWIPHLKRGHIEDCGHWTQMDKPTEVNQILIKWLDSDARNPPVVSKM
CYP2C19 inh: human CYP2C19 inhibition | P33261 | CYP2C19 Supersomes, luciferin-H EGE luminescence, 30 min | inhibition, % at 5 µM | 96,000 compounds, 21% hits;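 active = CYP2C19 inhibition above a set limit at 5 µM in the primary screen, cut at about 50% in these data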;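 also: plate controls were negative control wells for no effect and 2.5 mM tranylcypromine positive control for full effect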
CYP2C9 act: increases human cytochrome P450 2C9 activity; recombinant CYP2C9, luciferin-H conversion, luminescence; stronger effect = higher value; factor 1 = untreated enzyme, 0 = blocked; activation factor at 5 µM; AID 1024; 96,000 compounds, 1.4% hits; P11712;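 active = activation factor of 2 or more for CYP2C9 at a 5 µM dose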;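 also: 0 = sulfaphenazole-blocked wells and 1 = vehicle-only wells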
CYP2C19 act: increases human CYP2C19 enzyme activity | P33261 | recombinant CYP2C19, luciferin-H EGE luminescence; stronger effect = higher value; 0 = fully inhibited enzyme, 1 = untreated enzyme | activation factor at 5 µM | 96,000 tested, under 10 active | AID 1025;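 active = activation factor of at least 2 at 5 µM in the primary screen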;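 also: 0 = wells with 2.5 mM tranylcypromine and 1 = vehicle-only wells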
sEH activator: activators of human soluble epoxide hydrolase | 91,000 compounds, 0.04% hits | purified human sEH enzymatic activity, activator screen | P34913 | activation, % at 2 µM | AID 717; in the data active = activation above about 37%
Active calls of the source: *; x = no result shown.

SMILES	CYP2C9 inhib	sEH inh	CYP2C19 inh	CYP2C9 act	CYP2C19 act	sEH activator
N#CC1=C(N)Oc2n[nH]c(-c3ccccc3)c2C1c1cccnc1 (centres undefined)	23	x	38	0.8	0.6	x
O=C1Nc2ccc(S(=O)(=O)NCc3ccco3)c3cccc1c23	x	0	x	x	x	-2
CC(C)c1nc(SCC(=O)N2CCCc3ccccc32)c2c(=O)n(C)c(=O)n(C)c2n1	33	x	-13	0.7	1.1	x
Cc1ccc(C2N(c3ccc(F)cc3)C(=O)C3CCCN32)cc1 (centres undefined)	32	-10	50*	0.7	0.5	10
CCOC(=O)c1cnc(SCC(=O)Nc2ccccc2N2CCOCC2)nc1N	x	19	x	x	x	-14
Cc1ccc(OCCOCCn2ccnc2)c(Br)c1	87*	11	99*	0.1	0	-11
C=CCSc1nc2c(c(=N)n1CC=C)C1CCCC1S2 (centres undefined)	36	-15	32	0.6	0.7	12
CC1CN(C(=O)C(c2ccccc2)c2ccccc2)CC(C)O1 (centres undefined)	11	15	10	0.9	0.9	-15
CCOC(=O)c1sc(SCC(=O)Nc2ccc(N(C)C)cc2)nc1N	57*	7	69*	0.4	0.3	-8
CN(C)c1ccc(NC(=O)CN2CCC(C(=O)c3ccc(F)cc3)CC2)cc1	2	16	-9	1	1.1	-17
CCOC(=O)CNC(=O)CSc1nnc(-c2ccccc2OC)n1CC	4	5	2	1	1	-3
COC(=O)Cn1nc(-c2ccc(C)c(S(=O)(=O)N(C)C)c2)c2ccccc2c1=O	59*	x	20	0.4	0.8	x
O=C(N1CCCC1)n1c(Cc2ccccc2)nc2ccccc21	-11	4	18	1.1	0.8	-4
O=C(OCCNC(=O)c1ccc2ccccc2n1)c1ccc(F)cc1	31	1	16	0.7	0.8	-1
Cn1c(=O)c2cc(S(=O)(=O)Nc3ccc4c(c3)OCO4)ccc2n(C)c1=O	85*	-16	84*	0.2	0.2	13
CCOc1ccc2[nH]c(=O)c(CN(CCc3ccccc3)C(=O)c3cnccn3)cc2c1	40	x	51*	0.6	0.5	x
CCCn1c(SCC(=O)NC(C)(C)C)nnc1C(C)C	-15	17	-7	1.2	1.1	-18
CCOC(=O)CSc1n[nH]c(-c2ccco2)n1	-2	-20	-2	1	1	19
CCOC(=O)CSc1nc2c(c(=O)[nH]c(=O)n2C)n1CCc1ccccc1	7	-3	16	0.9	0.8	3
O=C(Cn1cnc2c(nnn2Cc2ccc(Cl)cc2)c1=O)NCc1ccco1	x	-4	x	x	x	2
CCCCOC(=O)Cn1c(=O)oc2ccc(C)cc21	-123	5	26	2.2*	0.7	-6
CCOc1[nH]n(-c2ccccc2)c(=O)c1C=Nc1ccc(Cl)cc1	1	12	-22	1	1.2	-13
O=C1C2C3C=CC(C3)C2C(=O)N1c1ccncc1 (centres undefined)	28	-3	15	0.7	0.8	2
CCCCNC(=O)CCNS(=O)(=O)c1ccc(Br)cc1	-166	9	19	2.7*	0.8	-11
Cc1ccc(Cn2ccc(NC(=O)c3cc(-c4ccc(Br)cc4)on3)n2)cc1	18	-5	-4	0.8	1	5
SMILES	CYP2C9 inhib	sEH inh	CYP2C19 inh	CYP2C9 act	CYP2C19 act	sEH activator
CCCCn1c(SCC(=O)Nc2ccc(OC)cc2)nc2ccc(N3CCOCC3)cc2c1=O	100*	-9	84*	0	0.2	9
Cc1cc(OCc2nn[nH]n2)c2c(-c3ccccc3)cc(=O)oc2c1	71*	-5	40	0.3	0.6	8
CCOc1cc2[nH]c(=O)n(CCCC(=O)NCc3ccc(OC)cc3)c(=O)c2cc1OCC	47	3	16	0.5	0.8	-6
Cc1ccc(NC(=O)CCc2c(C)nc3ncnn3c2C)nc1	15	12	-6	0.8	1.1	-13
O=C(C(Sc1ccccc1)c1ccccc1)N1CCN(c2ccccc2F)CC1 (centres undefined)	76*	-6	86*	0.2	0.1	6
O=c1[nH]c2ccc(Cl)cc2c(-c2ccccc2)c1N1CCN(c2ccccn2)CC1	39	x	-8	0.6	1.1	x
Cc1ccc(Cl)cc1N1CCN(C(=O)c2cn(C)c(=O)c3c2c2ccccc2n3C)CC1	96*	6	86*	0	0.1	-5
N#Cc1ccc(Cl)cc1NC(=O)COC(=O)c1ccc(S(=O)(=O)N2CCCC2)cc1	0	14	-3	1	1	-12
COCCNC(=O)CCSCc1ccccc1F	7	x	37	0.9	0.6	x
CCOC(=O)c1ccc(NC(=O)CCc2nc(-c3ccc(Cl)cc3)no2)cc1	8	6	-10	0.9	1.1	-7
CCOc1cc(S(=O)(=O)n2cc(-c3ccc(F)cc3)c(N)n2)cc(OCC)c1OCC	75*	9	26	0.3	0.7	-7
Cc1ccc(-c2cc(C(F)F)n3ncc(C(=O)Nc4ccc(S(=O)(=O)Nc5ccccc5C)cc4)c3n2)cc1	82*	-8	6	0.2	0.9	8
Cc1cc2c(c(Sc3ccccc3)n1)C(=O)OC2	27	x	50*	0.7	0.5	x
O=C1C2C3C=CC(C3=C3CCCCC3)C2C(=O)N1Cc1ccccc1 (centres undefined)	55*	x	7	0.4	0.9	x
CCN(CC)S(=O)(=O)c1ccc(NC(=O)C(C)N(c2ccc(OC)cc2)S(C)(=O)=O)cc1 (centres undefined)	56*	5	7	0.4	0.9	-3
CCOC(=O)N1CCN(C(=O)c2ccc3c(=O)n4c(nc3c2)CCCCC4)CC1	8	-17	19	0.9	0.8	14
Cn1nc(-c2ccccc2)c(-c2nc(-c3cccc(Cl)c3)no2)c1Cl	60*	-3	20	0.4	0.8	1
CCC(=O)n1nc(-c2ccccc2)nc1NCc1ccccc1	16	8	16	0.8	0.8	-5
CCn1c(NC(=O)c2ccc(F)cc2)c2ccccc2nc1=O	20	x	72*	0.8	0.3	x
O=C(NC1CCS(=O)(=O)C1)OC1CCCCC1 (centres undefined)	x	-4	x	x	x	7
Cc1cccc(-c2cc3nc4c(c(N5CCOCC5)n3n2)CCCC4)c1	55*	-8	26	0.4	0.7	7
CCNS(=O)(=O)c1ccc(CCC(=O)Nc2cc(Cl)ccc2Oc2ccccc2)cc1	82*	0	64*	0.2	0.4	3
O=S(Cc1ccc(Cl)cc1)CC(O)(c1ccccc1)c1ccccc1 (centres undefined)	36	-10	80*	0.6	0.2	10
Cc1cccc(NC(=O)CSc2nc(-c3ccccc3)c(C#N)c(=O)[nH]2)c1C	93*	-2	41	0.1	0.6	2
CCCC(=O)Nc1nc(C)c(-c2csc(Nc3ccccc3OC)n2)s1	66*	4	32	0.3	0.7	-3

From PubChem BioAssay
